Results: PubChem BioAssay
Where “and” joins values, the source holds several entries; their conditions need not be identical. Identical values can stand only once. Calls of active or inactive are those of the source.

Tests used:
[1] = tested on: Plasmodium falciparum Sir2 (PF13_0152, Sir2A); experiment: Plasmodium falciparum Sir2A binding compounds – biochemical, small-molecule microarray, 635 nm fluorescence, primary screen (AID 1098); settings: fluorescence 635 nm, higher = more signal;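 further: score merges spot fluorescence intensity with its signal-to-noise ratio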
[2] = probe aDKK1 binding to arrayed compounds – biochemical, biotinylated probe, 635/667 nm fluorescence, primary screen (AID 1099); settings: small-molecule microarray, higher = more signal;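 further: score merges 667nm spot fluorescence with signal to noise across triplicate slides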
[3] = probe aCHRDL2 binding to arrayed compounds – biochemical, biotinylated probe, 635/667 nm fluorescence, primary screen (AID 1100); settings: small-molecule microarray, higher = more signal
[4] = change in splice reporter luminescence, either direction, cell-based, HEK293, spliceosome inhibition project, primary screen (AID 1101); settings: HEK293 splicing luciferase reporter, 24 h, higher = more signal, called active from +8 up or from −8 down;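 further: HEK293 cells carrying a splicing-competent luciferase reporter gene; test concentration not given here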
[5] = molecular target: Fibroblast growth factor 10 (Homo sapiens) (UniProt O15520); experiment: compounds binding fibroblast growth factor 10 – biochemical, small-molecule microarray, 635 nm fluorescence, primary screen (AID 1102); settings: FGF10 binding, fluorescence 635 nm, higher = more signal
Chain of Fibroblast growth factor 10 (Homo sapiens) (O15520 whole entry, looked up): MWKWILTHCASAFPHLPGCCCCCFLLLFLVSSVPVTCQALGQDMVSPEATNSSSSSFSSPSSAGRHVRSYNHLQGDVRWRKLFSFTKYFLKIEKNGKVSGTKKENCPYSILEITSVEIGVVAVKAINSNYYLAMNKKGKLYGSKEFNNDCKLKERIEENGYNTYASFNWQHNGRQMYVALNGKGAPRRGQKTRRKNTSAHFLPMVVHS

[6] = tested on: glycogen synthase kinase-3 (GSK3A per assay name; protocol says GSK3B); experiment: compounds binding glycogen synthase kinase-3 – biochemical, small-molecule microarray, 635 nm fluorescence, GSK3A, primary screen (AID 1103); settings: fluorescence 635 nm, higher = more signal; further: the record names both GSK3A and GSK3B
[7] = molecular target: Epidermal growth factor receptor (Homo sapiens) (UniProt P00533); experiment: compounds binding epidermal growth factor receptor – biochemical, small-molecule microarray, 635 nm fluorescence, primary screen (AID 1104); settings: EGFR binding, higher = more signal;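 further: score merges 667 nm emission intensity with spot signal to noise over triplicate slides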
Chain of Epidermal growth factor receptor (Homo sapiens) (P00533 whole entry, looked up): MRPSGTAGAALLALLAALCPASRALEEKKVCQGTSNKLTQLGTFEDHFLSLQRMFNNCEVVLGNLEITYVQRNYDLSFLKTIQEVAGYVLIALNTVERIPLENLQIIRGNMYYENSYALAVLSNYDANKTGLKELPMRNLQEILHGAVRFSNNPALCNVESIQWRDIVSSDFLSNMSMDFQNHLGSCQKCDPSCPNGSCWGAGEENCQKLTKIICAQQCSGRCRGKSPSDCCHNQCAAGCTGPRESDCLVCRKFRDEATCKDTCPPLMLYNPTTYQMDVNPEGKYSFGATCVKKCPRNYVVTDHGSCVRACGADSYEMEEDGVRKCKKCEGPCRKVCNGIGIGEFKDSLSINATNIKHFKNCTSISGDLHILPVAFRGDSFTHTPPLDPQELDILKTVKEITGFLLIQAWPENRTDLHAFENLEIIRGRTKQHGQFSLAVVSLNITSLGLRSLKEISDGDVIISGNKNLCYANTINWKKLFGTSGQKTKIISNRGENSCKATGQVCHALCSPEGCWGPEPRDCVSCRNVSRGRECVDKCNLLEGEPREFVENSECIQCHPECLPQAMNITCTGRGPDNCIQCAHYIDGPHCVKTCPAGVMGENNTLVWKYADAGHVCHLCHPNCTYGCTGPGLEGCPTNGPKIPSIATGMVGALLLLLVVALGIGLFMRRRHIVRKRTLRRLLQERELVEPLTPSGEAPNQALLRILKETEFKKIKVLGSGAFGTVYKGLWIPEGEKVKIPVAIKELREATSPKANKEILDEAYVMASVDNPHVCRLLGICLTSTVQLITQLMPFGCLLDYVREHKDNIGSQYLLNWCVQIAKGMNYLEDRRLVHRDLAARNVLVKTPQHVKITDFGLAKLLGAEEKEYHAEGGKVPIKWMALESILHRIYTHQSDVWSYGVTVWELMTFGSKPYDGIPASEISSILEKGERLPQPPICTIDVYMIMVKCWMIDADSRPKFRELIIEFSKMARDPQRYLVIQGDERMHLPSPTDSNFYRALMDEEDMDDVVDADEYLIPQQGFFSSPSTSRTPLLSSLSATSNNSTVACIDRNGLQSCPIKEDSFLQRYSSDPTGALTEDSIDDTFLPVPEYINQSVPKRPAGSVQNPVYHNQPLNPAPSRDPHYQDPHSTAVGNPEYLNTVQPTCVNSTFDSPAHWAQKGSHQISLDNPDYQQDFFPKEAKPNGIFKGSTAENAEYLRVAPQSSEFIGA

[8] = molecular target: Follistatin-related protein 3 (Homo sapiens) (UniProt O95633); experiment: compounds binding follistatin-related protein 3 – biochemical, small-molecule microarray, 635 nm fluorescence, primary screen (AID 1105); settings: FSTL3 binding, higher = more signal;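 further: score merges emission near 667 nm and signal to noise per printed spot across three slides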
Chain of Follistatin-related protein 3 (Homo sapiens) (O95633 whole entry, looked up): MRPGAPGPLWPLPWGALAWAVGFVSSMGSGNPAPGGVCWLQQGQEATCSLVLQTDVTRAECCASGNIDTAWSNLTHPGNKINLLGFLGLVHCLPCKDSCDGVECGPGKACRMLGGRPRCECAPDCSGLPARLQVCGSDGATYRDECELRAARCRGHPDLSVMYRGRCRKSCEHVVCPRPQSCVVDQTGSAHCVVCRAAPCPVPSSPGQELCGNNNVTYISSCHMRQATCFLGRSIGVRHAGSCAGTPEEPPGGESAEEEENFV

[9] = molecular target: Dickkopf-related protein 1 (Homo sapiens) (UniProt O94907); experiment: small molecules binding DKK1 protein – biochemical, small-molecule microarray, 635 nm fluorescence scan, primary screen (AID 1106); settings: higher = more signal;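 further: score merges emission near 667 nm with signal to noise over three replicate slides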
Chain of Dickkopf-related protein 1 (Homo sapiens) (O94907 whole entry, looked up): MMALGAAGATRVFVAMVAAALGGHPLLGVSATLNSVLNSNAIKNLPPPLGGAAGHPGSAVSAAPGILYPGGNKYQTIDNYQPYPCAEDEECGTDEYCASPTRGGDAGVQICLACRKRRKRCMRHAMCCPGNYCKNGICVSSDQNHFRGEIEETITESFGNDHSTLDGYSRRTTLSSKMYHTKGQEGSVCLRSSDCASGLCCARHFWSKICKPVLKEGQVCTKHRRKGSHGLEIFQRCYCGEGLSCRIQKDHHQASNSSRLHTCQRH

[10] = tested on: Inhibin beta A chain (activin A); experiment: small molecules binding activin A – biochemical, small-molecule microarray, 635 nm fluorescence scan, primary screen (AID 1107); settings: INHBA, higher = more signal;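 further: mouse activin A protein probed at 4.33 µg/mL on printed slides; score merges bound-protein fluorescence near 667 nm with spot signal-to-noise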
[11] = tested on: Human papillomavirus type 1a protein E7 (residues 44-93); experiment: small molecules binding HPV E7 44-93 – biochemical, small-molecule microarray, residues 44-93, 635 nm fluorescence, primary screen (AID 1108); settings: fluorescence 635 nm, higher = more signal;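 further: E7 fragment applied at 1 µg/mL in TBST for 1 h at 4 C; score combines spot fluorescence with its signal to noise ratio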
[12] = hepatitis C replication reporter changes, two-sided – Huh7 cells, luciferase reporter, HCV replication inhibitor project, primary screen (AID 1109); settings: Huh7 HCV replicon luciferase reporter, 48 h; higher = more signal;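 further: huh7 hepatoma cells harbouring a luciferase neomycin HCV replicon reporter; luciferase luminescence as measure of HCV replicon replication; test concentration not given here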
[13] = molecular target: Left-right determination factor 2 (Homo sapiens) (UniProt O00292); experiment: small molecules binding LEFTY2 protein – biochemical, small-molecule microarray, 635 nm fluorescence scan, primary screen (AID 1110); settings: higher = more signal
Chain of Left-right determination factor 2 (Homo sapiens) (O00292 whole entry, looked up): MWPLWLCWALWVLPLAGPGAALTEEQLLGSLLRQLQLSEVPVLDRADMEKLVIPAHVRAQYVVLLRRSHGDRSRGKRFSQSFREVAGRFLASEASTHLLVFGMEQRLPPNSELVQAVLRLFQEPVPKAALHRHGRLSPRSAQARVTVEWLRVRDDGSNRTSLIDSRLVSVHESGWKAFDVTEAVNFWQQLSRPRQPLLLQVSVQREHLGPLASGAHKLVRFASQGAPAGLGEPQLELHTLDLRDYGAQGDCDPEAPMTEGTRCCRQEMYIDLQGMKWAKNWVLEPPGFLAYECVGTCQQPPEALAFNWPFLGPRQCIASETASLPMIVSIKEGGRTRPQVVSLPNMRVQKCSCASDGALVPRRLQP

[14] = molecular target: Calmodulin-1 (Homo sapiens) (UniProt P0DP23); experiment: small molecules binding calmodulin-1 with EGTA – biochemical, small-molecule microarray, Cy5-labelled CALM1, profiling panel (AID 1111); settings: Cy5-CALM1 binding fluorescence, higher = more signal;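 further: labelled calmodulin applied in Tris saline Tween buffer holding calcium plus EGTA and DTT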
[15] = molecular target: Calmodulin-1 (Homo sapiens) (UniProt P0DP23); experiment: small molecules binding Ca-loaded calmodulin-1 – biochemical, small-molecule microarray, Cy5-labelled CALM1, plus calcium, artefact control for SMM control-protein annotation, profiling panel (AID 1112); settings: Cy5-CALM1 binding fluorescence, higher = more signal;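 further: score merges spot fluorescence with signal to noise from triplicate slides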
[16] = probe aWnt5a binding to arrayed compounds – biochemical, biotinylated probe, 635/667 nm fluorescence, primary screen (AID 1113); settings: small-molecule microarray, higher = more signal;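 further: score merges 667 nm fluorescence intensity with signal-to-noise per printed feature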
[17] = probe aShh binding to arrayed compounds – biochemical, biotinylated probe, 635/667 nm fluorescence, primary screen (AID 1114); settings: small-molecule microarray, higher = more signal;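 further: probe is biotin-labelled aShh protein from a stem cell growth factor screen; measures binding of labelled protein to compounds printed on the slide; score merges feature fluorescence at 667 nm with signal-to-noise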
[18] = probe aNog binding to arrayed compounds – biochemical, biotinylated probe, 635/667 nm fluorescence, primary screen (AID 1115); settings: small-molecule microarray, higher = more signal;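 further: probe is biotinylated aNog protein used at 0.15 µg/mL for 1 h at 4 C; z-score combines 667 nm fluorescence of each spot with its signal to noise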
[19] = molecular target: Torsin-1A-interacting protein 1 (Homo sapiens) (UniProt Q5JTV8); experiment: compound microarray binding of lysate hLAP1 – cell lysate, small-molecule microarray, COS7 lysate, 635/667 nm fluorescence, primary screen (AID 1116); settings: 635 nm fluorescence, higher = more signal
Chain of Torsin-1A-interacting protein 1 (Homo sapiens) (Q5JTV8 whole entry, looked up): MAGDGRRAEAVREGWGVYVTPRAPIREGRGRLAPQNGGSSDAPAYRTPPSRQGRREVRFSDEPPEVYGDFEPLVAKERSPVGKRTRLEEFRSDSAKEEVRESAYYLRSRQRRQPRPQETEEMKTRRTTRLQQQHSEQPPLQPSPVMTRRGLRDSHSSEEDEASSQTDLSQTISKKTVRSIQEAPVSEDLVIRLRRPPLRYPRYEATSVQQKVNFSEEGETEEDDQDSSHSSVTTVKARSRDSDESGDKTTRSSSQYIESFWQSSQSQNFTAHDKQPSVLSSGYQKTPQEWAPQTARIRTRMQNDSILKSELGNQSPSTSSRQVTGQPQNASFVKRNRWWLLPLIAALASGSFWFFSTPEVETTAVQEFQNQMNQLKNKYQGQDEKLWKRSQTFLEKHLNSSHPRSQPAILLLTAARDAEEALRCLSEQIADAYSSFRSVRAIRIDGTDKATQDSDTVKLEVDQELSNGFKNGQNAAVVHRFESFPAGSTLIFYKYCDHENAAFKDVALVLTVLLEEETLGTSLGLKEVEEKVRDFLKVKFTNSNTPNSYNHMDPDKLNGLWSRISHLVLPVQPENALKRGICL

[20] = molecular target: Alpha-bungarotoxin (Bungarus multicinctus) (UniProt P60615); experiment: compounds binding labelled alpha-BTX control protein – biochemical, small-molecule microarray, Alexa647 label, 635/667 nm fluorescence, artefact control for SMM control protein annotation, profiling panel (AID 1117); settings: alpha-BTX-A647 binding fluorescence, higher = more signal
Chain of Alpha-bungarotoxin (Bungarus multicinctus) (P60615 whole entry, looked up): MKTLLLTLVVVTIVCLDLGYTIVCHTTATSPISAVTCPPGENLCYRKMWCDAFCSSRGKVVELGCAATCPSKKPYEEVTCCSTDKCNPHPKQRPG

Compound	composite z-score [1]	composite z-score [2]	composite z-score [3]	z-score [4]	composite z-score [5]	composite z-score [6]	composite z-score [7]	composite z-score [8]	composite z-score [9]	composite z-score [10]	composite z-score [11]	z-score [12]	composite z-score [13]	composite z-score [14]	composite z-score [15]	composite z-score [16]	composite z-score [17]	composite z-score [18]	composite z-score [19]	composite z-score [20]
C=CCN(Cc1ccccc1)C(=O)C1N(CCCCCCO)C(=O)C2C(C(=O)O)C3C=CC21O3 (stereo not given)	0.751 and 0.912	-0.0659 and -0.197	0.991 and 0.926	-0.679 (inactive) and -1.35 (inactive)	-1.02 and -2.08	-0.973 and -1.08	-1.7 and -1.71	-1.49 and -1.67	-1.79 and -4	-1.29 and -2.29	-0.352 and -1.02	0.0022 and 0.118	-2.37 and -4.16	-0.326 and -0.505	0.498 and 0.722	-0.219 and -0.332	-0.0709 and -0.0035	-0.0211 and -0.316	0.193 and 0.0816	-1.13 and -1.12
COC(=O)[C@@]1(Cc2ccc(F)cc2)[C@H]2c3cc(C(=O)N4CCCC4)n(Cc4c(CO)[nH]cc(C)c4=O)c3C[C@H]2CN1C(=O)c1ccccc1	1.47 and 1.53	2.17 and -0.115	1.29 and 0.955	-1.48 (inactive) and -0.107 (inactive)	0.822 and 0.461	-0.252 and 0.368	0.704 and -0.2	0.0376 and -0.36	-0.198 and -0.57	1.02 and 1.31	0.866 and 0.952	-1.31 and -1.38	-0.0537 and -0.837	1.41 and 0.252	0.249 and 0.299	1.02 and 0.132	2.2 and 0.182	2.71 and 1.27	0.959 and 1.72	0.234 and -0.124
COCn1c2ccccc2c2nnc(C(C)=O)nc21	-0.137 and 0.312	-0.228 and -0.221	-0.42 and -0.408	-0.592 (inactive) and -0.85 (inactive)	0.529 and 0.182	-0.0671 and 0.0307	0.574 and 0.979	0.383 and 0.277	0.808 and 0.152	0.12 and 0.483	-0.421 and 0.238	-0.366 and 0.141	0.486 and 0.305	-0.338 and -0.015	-0.462 and -0.409	-0.182 and -0.124	-0.282 and -0.0769	-0.294 and -0.158	0.184 and 0.0111	0.0727 and 0.378
O=C1[C@H]2[C@H]3[C@H](O)[C@H](O)CC(=NOCc4ccccc4)[C@H]3CC[C@H]2C(=O)N1Cc1ccccc1	0.424	-0.276	-0.476	-2.42 (inactive)	0.185	-0.601	0.486	0.606	0.737	-0.201	-0.424	-0.44	0.552	-0.0595	-0.477	-0.222	-0.0772	-0.182	0.197	-0.0806
C=CCN(CCCC)C(=O)C1N(C(C)(C)CO)C(=O)C2C(C(=O)O)C3C=CC21O3 (stereo not given)	0.645 and 0.0697	-0.188 and -0.123	0.717 and 0.644	0.395 (inactive) and 0.383 (inactive)	-1.84 and -0.834	-2.07 and -1.67	-1.97 and -1.42	-2 and -2.8	-2.4 and -1.9	-3.85 and -3	-1.32 and -1.36	-0.299 and 0.145	-3.24 and -2.31	-0.742 and -0.335	1.1 and 0.491	-0.297 and -0.169	-0.0626 and -0.23	-0.0094 and 0.125	-1.24 and -2.03	-1.41 and -0.821
COc1ccc(-c2ccc3c(n2)CCCN3CC(O)CN2CCCc3nc(-c4ccc(Br)cc4)ccc32)cc1 (stereo not given)	1.01 and 0.727	0.507 and 0.293	0.0498 and 0.803	0.0317 (inactive) and -0.356 (inactive)	0.829 and 0.6	0.682 and 0.382	0.476 and 0.459	0.868 and 0.601	0.372 and 0.291	1.33 and -1.05	0.363 and -0.763	-2.44 and -0.174	0.61 and 0.922	0.347 and 0.413	0.116 and -0.108	0.0994 and -0.006	0.896 and 0.233	0.202 and 0.309	0.498 and 0.282	2.04 and 1.76
CCCC[C@@H]1CN2[C@@H](CC[C@@H](C)[C@@H]2c2ccc(Br)cc2)C(=O)O1	0.469 and 0.883	-0.13 and -0.277	-0.455 and -0.254	0.33 (inactive) and 0.758 (inactive)	0.979 and 0.906	0.521 and 0.0677	0.183 and -0.121	0.516 and 0.351	0.272 and 0.136	0.488 and -0.0019	1.27 and 1.07	-1.44 and -0.195	0.379 and 0.292	0.0614 and 0.32	-0.242 and -0.217	-0.152 and -0.13	0.0756 and -0.0553	-0.198 and 0.121	0.0865 and -0.0158	0.439 and 0.105
C=CCN(Cc1ccccc1)C(=O)C(c1cccs1)N(C(=O)/C=C\C(=O)O)c1ccc(CCO)cc1 (stereo not given)	-0.14 and -0.0434	-0.141 and -0.17	0.98 and 0.85	0.203 (inactive) and 0.258 (inactive)	-1.22 and -2.14	-1.23 and -1.61	-1.96 and -1.68	-1.91 and -1.88	-2.15 and -2.42	-1.76 and -3.2	-0.325 and -0.505	0.0048 and 0.875	-2.74 and -3.22	-0.729 and -1	0.204 and -0.257	-0.243 and -0.252	-0.221 and -0.138	-0.4 and -0.118	-0.648 and -0.326	-1.7 and -1.25
C=CCN(C(=O)C(c1cccs1)N(CCOCCO)C(=O)/C=C\C(=O)O)C(C)(C)C (stereo not given)	-1.45 and 1.17	-0.214 and -0.188	0.336 and 0.718	-0.0364 (inactive) and 0.0433 (inactive)	-1.34 and -1.24	-1.46 and -0.651	-1.21 and -0.944	-1.64 and -1.94	-2.14 and -2.17	-0.96 and -1.53	-1.34 and -0.3	0.399 and -0.274	-2.67 and -2.46	-1.36 and -0.361	-0.183 and 0.48	-0.154 and -0.239	-0.174 and 0.151	-0.0689 and 0.106	0.17 and -0.417	-2.22 and -0.34
COc1ccc(COC(=O)NN=C2C[C@@H](O)[C@@H](O)[C@@H]3[C@@H]4C(=O)N(C(C)(C)C)C(=O)[C@@H]4CC[C@H]23)cc1	0.871	-0.325	-0.25	-0.544 (inactive)	0.589	0.241	-0.0313	0.121	-0.116	-0.786	1.01	-0.167	0.0311	-0.0989	-0.143	-0.1	0.0469	-0.242	0.677	0.7
CC(C)=NOCc1ccc(-c2cn([C@@H]3COC[C@H]3O)nn2)cc1	-0.257	-0.123	-0.764	1.04 (inactive)	0.506	0.114	0.309	0.273	0.455	0.147	-0.0942	0.28	0.679	0.676	-0.358	-0.143	-0.17	-0.248	0.507	-0.175
